Measured values taken from PubChem BioAssay AID720709 (National Center for Advancing Translational Sciences (NCATS), 2013).
Out of some 360,000 compounds screened, about 520 (0.14%) were called active. Another 3% or so got no clear call; they are omitted. This is one part of a sample in which actives are shown more often than they occur. Values without a mark were called inactive. The call rests on the fitted dose curve; in most records, active means well fitted inhibition curve with a large enough effect; inconclusive means small, poorly fitted or top-dose-only effect; inactive means no such curve, though single readings can be large or run the other way.

What follows are compounds tested against Rap guanine nucleotide exchange factor 3 (Homo sapiens) (UniProt O95398) (assay: qHTS for Antagonist of cAMP-regulated guanine nucleotide exchange factor 3 (EPAC1): primary screen). Conditions: EPAC1 GEF assay, Rap1b-BODIPY-GDP exchange fluorescence; series mostly up to 115 µM; activity change, negative = inhibition: at the top concentration.
Text: In multi-cellular eukaryotic organisms, the effects of cAMP are transduced by two ubiquitously-expressed intracellular cAMP receptors, the classic protein kinase A/cAMP-dependent protein kinase (PKA/cAPK) and the more recently discovered exchange protein directly activated by cAMP/cAMP-regulated guanine nucleotide exchange factor (EPAC/cAMP-GEF). Both PKA and EPAC are ubiquitously expressed in all tissues, and an increase in intracellular cAMP levels will lead to the activation of both PKA and EPAC. Therefore, careful dissections of the individual role and relative contribution of EPAC and PKA within the overall cAMP signaling in various model systems are critical for further elucidating the mechanism of cAMP signaling. To date no EPAC-specific antagonists and agonist, as well as isoform-specific agonists have been reported, and developing EPAC-specific pharmacological probes to determine the physiological functions that EPAC play in the overall cAMP-mediated signaling remains a major challenge within the research field. Furthermore, identified regulators of EPAC may lead to new mechanism-based therapeutic strategies specifically targeting the EPAC / cAMP-signaling components as EPAC has been implicated to play important roles in major human pathological conditions such as diabetes, heart disease, and cancer. This qHTS will be used to screen the Molecular Libraries Small Molecule Repository (MLSMR) as a concentration-titration series using the NCGC unique quantitative screening (qHTS) platform to find inhibitors for EPAC1. In addition, this assay will also be used as a counterscreen for the EPAC2 qHTS. This fluorescent based assay is developed and validated for EPAC1 that measures exchange using EPAC effector Rap1 complex with BODIPY-GDP, a GDP analog with a tethered fluorophores. Inhibitors are identified by monitoring the change in fluorescence signal as the exchanged free BODIPY-GDP has a reduced fluorescence compared to Rap1-bound BODIPY-GDP. Decrease in signal (inhibition) is the desired outcome for the EPAC1 antagonist while no activity in this assay is desired for the EPAC2 antagonist counterscreen. de Rooij, J., Zwartkruis, F. J., Verheijen, M. H., Cool, R. H., Nijman, S. M., Wittinghofer, A., and Bos, J.L. (1998) Nature 396, 474-477 [2] Kawasaki, H., Springett, G. M., Mochizuki, N., Toki, S., Nakaya, M., Matsuda, M., Housman, D. E., and Graybiel, A. M. (1998) Science 282, 2275-2279 NIH Chemical Genomics Center [NCGC] NIH Molecular Libraries Probe Centers Network [MLPCN] MLPCN Grant: NS066510 Assay Submitter (PI): Xiaodong Cheng, The University of Texas, Medical Branch
Briefly, three uL of reagents (100 nM EPAC1, 250 nM RAP1B-BODIPY-GDP, 50 uM GDP) were dispensed into a 1536-well Greiner black solid-bottom medium binding assay plate. Controls and test compounds (23 nL) were transferred to the plate via a Kalypsys pin tool equipped with a 1536-pin array. The plates were centrifuged at 1,000 rpm for 15 seconds followed by 5 minute incubation at room temperature. The assay plates were read at 5 minute intervals for 30 minutes in the ViewLux plate reader using 480nm excitation and 540nm emission filters. The results were normalized to the […] positive control ATA and DMSO.
Further: nearly all actives have a fitted effect of over 50% in size.
Potency means the concentration at half of the fitted maximal effect.
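Wherever activity change, negative = inhibition is given: plate controls were vehicle for no effect and positive control for full effect.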

Chain of Rap guanine nucleotide exchange factor 3 (Homo sapiens) (O95398 whole entry, looked up): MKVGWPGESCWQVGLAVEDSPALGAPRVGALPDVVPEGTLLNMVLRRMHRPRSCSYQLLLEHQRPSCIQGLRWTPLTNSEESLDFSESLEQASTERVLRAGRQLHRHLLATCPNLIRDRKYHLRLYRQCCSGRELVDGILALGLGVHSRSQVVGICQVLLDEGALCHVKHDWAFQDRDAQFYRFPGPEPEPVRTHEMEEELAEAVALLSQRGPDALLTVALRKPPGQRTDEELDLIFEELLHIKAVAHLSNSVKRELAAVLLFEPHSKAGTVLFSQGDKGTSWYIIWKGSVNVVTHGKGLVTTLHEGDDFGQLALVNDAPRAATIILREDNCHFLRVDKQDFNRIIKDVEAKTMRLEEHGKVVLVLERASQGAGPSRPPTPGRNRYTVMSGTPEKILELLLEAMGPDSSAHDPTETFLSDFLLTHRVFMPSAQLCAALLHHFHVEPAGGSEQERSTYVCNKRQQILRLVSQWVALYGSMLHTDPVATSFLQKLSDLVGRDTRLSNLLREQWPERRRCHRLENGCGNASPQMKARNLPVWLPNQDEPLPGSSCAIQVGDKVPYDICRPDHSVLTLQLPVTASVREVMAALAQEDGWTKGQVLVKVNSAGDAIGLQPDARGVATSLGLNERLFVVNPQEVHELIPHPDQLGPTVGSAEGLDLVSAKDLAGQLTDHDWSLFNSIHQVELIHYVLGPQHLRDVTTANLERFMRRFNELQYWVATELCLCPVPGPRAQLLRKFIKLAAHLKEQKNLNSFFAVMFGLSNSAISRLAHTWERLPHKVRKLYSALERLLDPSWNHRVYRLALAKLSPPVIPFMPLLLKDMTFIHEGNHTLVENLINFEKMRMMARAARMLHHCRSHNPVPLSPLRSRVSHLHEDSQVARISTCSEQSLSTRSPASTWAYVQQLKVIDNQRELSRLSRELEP

SMILES	activity change, negative = inhibition [%]	Potency
CCc1c(-c2ccc(F)cc2)ncn1Cc1cccc(-c2ccccc2)c1	-18.4	
CC(C)c1ccc2c(c1)c(SC(C)(C)C)c(CC(C)(C)C(=O)O)n2Cc1ccc(Cl)cc1		25.1 µM (active)
CCCCNC(=O)C[C@@H]1C[C@@]2(C(=O)OCC)CCC=C2N(Cc2ccco2)C1=O	-9.69	
CCc1nnc(NS(=O)(=O)c2ccc(NC(=S)NC(=O)c3cccs3)cc2)s1	-18.7	
CCOc1ncccc1C(=O)NNC(=O)c1cccc(S(=O)(=O)Nc2ccccc2OC)c1	11.9	
CC(=O)N1Cc2cc(C(=O)NCc3cccc(F)c3)nc(-c3cccc(C4=CCCCC4)c3)c2[C@H]1CCO	-17.1	
COC(=O)[C@@]12C[C@@H](CC(=O)NCc3cccc(C(F)(F)F)c3)C(=O)N(Cc3ccco3)C1=CCC(C)(C)C2	-20.9	
CCOC(=O)[C@]12CCCC=C1N(CCC1=CCCCC1)C(=O)[C@H](CC(=O)N1CCOCC1)C2	-4.03	
N#Cc1c(-c2ccccc2)nc(SCc2cccc(C(F)(F)F)c2)[nH]c1=O		70.8 µM (active)
O=C(NCc1ccccc1)C1c2ccccc2OCC(=O)N1CCCN1CCOCC1 (stereo not drawn)	-7.15	
CC(=O)OCC(C)n1c(=O)c2ccccc2n1C(C)=O (stereo not drawn)	14.3	
O=C(C(=O)N1CCN(c2ccccc2)CC1)c1ccc2c(c1)OCO2	1.25	
CCOC(=O)[C@]12CCC=C1N(Cc1ccco1)C(=O)[C@H](CC(=O)N1CCSCC1)C2	-20.2	
O=C(OC1CC2CC1[C@H]1CCCCN1C2=O)N1CCOCC1 (stereo partly drawn)	2.08	
COc1ccc([C@H]2CC(=O)C[C@@H](CCn3cc(CC4CCCC4)nn3)O2)cc1	4.12	
O=C(NCc1ccccc1)C(c1ccc(F)cc1)N1CCN(C(=O)C2CCCO2)CC1 (stereo not drawn)	-11.6	
Nc1[nH]c(C(=O)c2ccccc2)c(-c2ccc(Br)cc2)c1C(=O)NC1CC1	-28.1	
Cc1ccc(S(=O)(=O)NCCC(=O)NNC(=O)C2COc3ccccc3O2)cc1 (stereo not drawn)	8.04	
COC(=O)C[C@@H]1C=C[C@@H](NS(=O)(=O)c2cccc(OC)c2)[C@@H](CO)O1	-27.2	
Cc1cc(Br)cn2c(Cc3ccccc3C(F)(F)F)c(-c3ccc(Cl)cc3)nc12	-8.75	
O=C(NC1CCCC1)C1c2ccccc2OCC(=O)N1Cc1ccccc1 (stereo not drawn)	-15.9	
O=c1ccc2c(-c3ccccc3S(=O)(=O)O)c3ccc(O)c(O)c3oc-2c1O		56.2 µM (active)
C#CCOCCOCCOCCNc1nc(N2CCN(C(=O)[C@H](CO)n3cc([C@@H](N)C(C)C)nn3)CC2)nc(N2CCN(C(=O)[C@H](CCC(=O)O)n3cc([C@@H](N)[C@H](C)CC)nn3)CC2)n1	-7.4	

SMILES	activity change, negative = inhibition [%]	Potency
CCCCCNC(=O)C(c1ccc(OC)cc1)n1c(=O)c(-c2ccccc2)nc2ccccc21 (stereo not drawn)	-4.26	
CC(C)(O)C1=C[N+](=O)CC=C1	9.18	
COc1ccc(CC(N)c2csc(NC(=O)NC(c3ccccc3)c3ccccc3)n2)cc1 (stereo not drawn)	-11.6	
COC(=O)[C@@]12C[C@@H](CC(=O)N3CCC(c4ccccc4)CC3)C(=O)N(Cc3ccccc3)C1=CCC(C)(C)C2	6.68	
CC(C)C[C@@H]1Cc2[nH][nH]c(=O)c2[C@H](CCc2ccccc2)O1	-20	
COc1ccc2c(C)c(CCC(=O)NC3CC3)c(=O)oc2c1C	-3.71	
O=C(Nc1ccc2c(c1)OCCO2)C1c2ccccc2OCC(=O)N1Cc1ccccn1 (stereo not drawn)	-12.8	
CC1=C(C(=O)N(C(C)C)C(C)C)CC(CC(=O)NCCCCc2ccccc2)C(=O)N1CCC1=CCCCC1 (stereo not drawn)	-21.9	
OC(c1ccccc1)(c1ccccc1)C1CCN(CCCOc2ccccc2)CC1	16.4	
CCOC(=O)[C@]12CCCC=C1N(Cc1ccc3c(c1)OCO3)C(=O)[C@H](CC(=O)NCc1cccs1)C2	-8.51	
COc1ccc(C(c2nnnn2C2CCCC2)N2CCN(C/C=C/c3ccccc3)CC2)cc1 (stereo not drawn)	-1.03	
CCCCC(O)C1=C[N+](=O)CC=C1 (stereo not drawn)	14.4	
CCC(C)Cn1c(O)cc2nn(-c3nc4ccccc4s3)c(=O)c-2c1C (stereo not drawn)		50.1 µM (active)
Fc1cccc(Cc2c(-c3ccc(Cl)cc3)nc3ccc(Cl)cn23)c1	-25.5	
CCCCCCN1CCN(C2CN(Cc3cn(CCCCCC)nn3)S(=O)(=O)C2)CC1 (stereo not drawn)	-19.2	
O=C1Nc2ccccc2NC(c2ccc3c(c2)OCO3)=C1N(Cc1ccc(F)cc1)C(=O)c1ccco1	-26.5	
CCOc1ccc(CCN2C(=S)N([C@@H](CC(C)C)CN3CCC[C@@H]3CN3C(=S)NC[C@@H]3Cc3ccc(O)cc3)C[C@@H]2Cc2ccc(O)cc2)cc1	-20.9	
O=C1Nc2ccccc2-n2nnnc2C1N1CCN(c2cccc(C(F)(F)F)n2)CC1 (stereo not drawn)	-11.1	
CCOC(=O)c1c(C)[nH]c(C(=O)OCC(=O)N2CCCC2=O)c1C	-3.83	
CCCCOCCCNC(=O)C[C@@H]1C[C@@]2(C(=O)OC)CCCCC=C2N(CCC2=CCCCC2)C1=O	-20.6	
CN(C)S(=O)(=O)c1cccc(C(=O)OCC(=O)N2CCCC2=O)c1	-1.48	
CCCCCn1nnnc1C1c2ccccc2C(=O)N1Cc1ccco1 (stereo not drawn)	4.16	
Nc1nc2ncccn2c1-c1ccccc1	-20.8	

SMILES	activity change, negative = inhibition [%]	Potency
CN(C)C1CN(Cc2cn(Cc3ccccc3)nn2)S(=O)(=O)C1 (stereo not drawn)	-19.8	
CCOC(=O)C1C(C)C(C(C)(C)C)N(S(=O)(=O)c2ccc(C)cc2)C1c1ccccc1 (stereo not drawn)	-11.1	
O=C(NCc1ccccc1)C1c2ccccc2OCC(=O)N1C1CC1 (stereo not drawn)	-2.01	
COc1cccc(-c2nc3nc(C)cc(C)n3c2NC2CCCCC2)c1	-3.19	
CCCNC(=O)C[C@@H]1CC[C@@H]2[C@H](COC[C@H](O)CN2C(=O)c2cc(Cl)cc(Cl)c2)O1	-0.835	
CCNC(=O)c1cc2c(c(-c3cccc(-c4cncnc4)c3)n1)[C@H](CCO)N(C(C)=O)C2	-10.6	
CCC(C)CN1C(=O)CSCC1(C)C(=O)NCc1ccccc1 (stereo not drawn)	-4.93	
C#CCOCCOCCOCCNc1nc(N2CCN(C(=O)C([C@@H](C)O)n3cc([C@@H](N)CCCCN)nn3)CC2)nc(N2CCN(C(=O)[C@H](CCCCN)n3cc(CN)nn3)CC2)n1 (stereo partly drawn)	11	
CC1CN(C(=O)c2ccccc2NS(=O)(=O)c2cccc([N+](=O)[O-])c2)CC(C)O1 (stereo not drawn)	-6.5	
Oc1c(Cl)cc(Cl)c(Cl)c1Cc1c(O)c(Cl)cc(Cl)c1Cl		70.8 µM (active)
Cc1cccc(C)c1NC(=O)C(c1cccc2ccccc12)n1c(=O)c(-c2ccco2)nc2ccccc21 (stereo not drawn)	-20.9	
Cc1ccc(S(=O)(=O)N2CC3C(=O)C[C@@H](c4ccccc4Cl)N(S(=O)(=O)c4ccc(C)cc4)C3CC2c2ccccc2)cc1 (stereo partly drawn)	0.258	
Cc1ccc(S(=O)(=O)N2CCC(=O)N([C@H](COCc3ccccc3)C(C)C)CC2)cc1	9.8	
CCOC(=O)[C@]12CCC=C1N(Cc1ccccc1)C(=O)[C@H](CC(=O)N1CCCC1)C2	-6.85	
C[N+](C)(C)CCNC(=O)c1c[nH]c2ccccc12	-10.3	
CC1Cc2[nH][nH]c(=O)c2C(C2CCCC2)O1 (stereo not drawn)	-1.95	
COCCNC(=O)c1cc2c(Br)ccc(Br)c2nc1N	-20.9	
O=C1NC[C@H](CCCCN2C[C@H](Cc3ccc(O)cc3)N(CCc3ccccc3)C(=O)C2=O)N(CCc2ccccc2)C1=O	-12.9	
CCOC(=O)[C@]12CCCC=C1N(CCC1=CCCCC1)C(=O)[C@H](CC(=O)N1CCSCC1)C2	-11.1	
COC(=O)C[C@@H]1C=C[C@@H](NC(=O)c2ccc3c(c2)OCO3)[C@@H](CO)O1	-14.3	
CCC(CC)C(C(=O)NC1CCCC1)N1CCN(c2cc(C)nc3ccccc23)CC1 (stereo not drawn)	1.74	
CC[C@@H]1CC2=C(C(=O)OC(C)(C)O2)[C@@H](CC)O1	2.98	
